37 compounds from PubChem BioAssay (NCI) can be followed below.

About 83,000 compounds went through this panel and 20% of them were active in at least one assay; those are over-represented in the sample as a whole.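 Method: cells in 96-well plates; compound added at one concentration; 48 h incubation; percent growth measured; values under 10 scored active.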 Unmarked numbers belong to inactive results. Calls of active or inactive are those of the source.

The experiment concerns NCI-H460 lung. Kind of experiment: NCI-60 one-dose screen, 48 h (100 = growth as untreated, 0 = no growth, -100 = all killed). The note with it: 10 µM unless noted.
In the case of `Cc1ccc2c(c1)C(=O)/C(=C/c1ncc([N+](=O)[O-])n1C)O2`, the growth is -38% (active).

For `CCCc1nn(C)c2c(=O)[nH]c(-c3cc(S(=O)(=O)N4CCN(C)CC4)ccc3OCC)nc12`, the growth is 114%.

As to `Cc1ccc(NC(=O)Nc2ccc(-c3cccnc3)cc2N2CCC(CO)CC2)cc1`, the growth is 29.1%.

`O=C(Nc1cccc([N+](=O)[O-])c1)c1cccc(C(=O)Nc2cccc([N+](=O)[O-])c2)c1`: the growth is 74%.

Turning to `O=C(Nc1nc(-c2ccccc2)cs1)c1cc(O)c(O)c(O)c1`, the growth was 34.7%.

Take `CC(C)(C)c1ccc(C(O)CCCN2CCC(C(O)(c3ccccc3)c3ccccc3)CC2)cc1` (configuration not stated): the growth was -84.9% (active).

As to `Cc1cc(=O)n2n1-c1ccc(Cl)cc1NC(=O)C2`, the growth is 112%.

For the compound `CC(=O)NC1(C(=O)O)CCCC1`, the growth is 109%.

Turning to `Nc1nc(N)c([N+](=O)[O-])c(=O)[nH]1`, the growth is 106%.

On to `COc1ccc2nc(NC(=O)c3cc(-c4ccc(F)cc4)n4nc(-c5ccccc5)cc4n3)sc2c1`, for which the growth was 79.2%.

For `Cc1ccc2c(c1)O/C(=C\c1ccc([N+](=O)[O-])o1)C2=O`, the growth was 25.4%.

Regarding `CCOC(=O)c1c2c(c(C)n1Cc1ccc(OC)cc1)-c1nc(N)ncc1CC2`, the growth was 111%.

In the case of `COc1cc2c(-c3nc4cc(Cl)c(F)cc4s3)cc(=O)oc2c(C)c1OC`, the growth was -36.1% (active).

Consider `COc1cc(C(=O)/C=C/c2cccnc2Nc2ccccc2)cc(OC)c1OC`, for which the growth is -40.4% (active).

In the case of `O=C(C(Br)Br)C(Br)C(Br)c1ccccc1` (configuration not stated), the growth was 104%.

Take `CC/C=C\C=C/C(=O)N/C=C/CC1Cc2cccc(O)c2C(=O)O1` (configuration not stated): the growth was 130%.

As to `c1ccc2cc(C[n+]3ccn(CCCCCCCn4cc[n+](Cc5ccc6ccccc6c5)c4)c3)ccc2c1`, the growth was 14.6%.

As to `Nc1ccc2c3c(cccc13)-c1ccccc1-2`, the growth was 99.1%.

Take `Clc1ccc([C@@H]2C[C@@H]3Cc4cc(Br)c5ccccc5c4N2O3)c(Cl)c1`: the growth is 93.3%.

With `Cc1nn(-c2ccc(Br)cc2)c2nc3c(nc12)C(=O)C(=O)c1ccccc1-3`, the growth was 97.3%.

In the case of `COc1ccc(OC)c2c1[nH]c(=O)c1c3ccccc3cn21`, the growth is -61.2% (active).

Regarding `O=C(NCCCO)c1cc(Cl)ccc1O`, the growth was 9.74% (active).

For `COc1ccc(C2=NN(C(C)=O)C(c3cc(OC)c(OC)c(OC)c3)C2)cc1` (configuration not stated), the growth was 108%.

Take `CC(=O)O[C@H]1C(=O)[C@@]2(C)C([C@H](OC(=O)c3ccccc3)[C@]3(O)C[C@H](OC(=O)[C@H](O)[C@@H](NC(=O)c4ccccc4)c4ccccc4)C(C)=C1C3(C)C)[C@]1(OC(C)=O)CO[C@@H]1C[C@@H]2O` (some centres not stated): the growth was 7.33% (active).

For the compound `O=C(Nc1nc(-c2ccc(Cl)cc2)cs1)c1cc(O)c(O)c(O)c1`, the growth is 10.2%.

As to `CCCCN(CCCC)CCCOC(=O)c1ccc(N)cc1`, the growth is 78.4%.

With `CCCCCCCCCCC[C@@H](C[C@H]1OC(=O)[C@H]1CCCCCC)OC(=O)[C@@H](CC(C)C)NC=O`, the growth is 42.9%.

Consider `O=C1Nc2ccccc2C12Nc1cc(Cl)ccc1S2` (configuration not stated), for which the growth is 87.5%.

Turning to `CCOc1cc(C(C)(C)C)ccc1C1=N[C@H](c2ccc(Cl)cc2)[C@H](c2ccc(Cl)cc2)N1C(=O)N1CCN(CC#Cc2cccc3c2CN([C@@H]2CCC(=O)NC2=O)C3=O)CC1`, the growth is 24.2%.

In the case of `CN(CCOc1ccc(CC2SC(=O)NC2=O)cc1)c1ccccn1` (configuration not stated), the growth is 102%.

As for `C[C@]12CC[C@@H]3c4ccc(O)cc4CC[C@H]3[C@@H]1CC[C@@H]2NS(=O)(=O)c1cccc(Br)c1`, the growth was 61.7%.

On to `Clc1cc(Cl)c(OCC#CI)cc1Cl`, for which the growth is 100%.

With `O=C(Nc1cccc(C(F)(F)F)c1)Nc1ccc(OCc2nnc(-c3ccc(Cl)cc3)o2)c(F)c1`, the growth was 63.9%.

As to `CCCn1cnc2c1c(=O)n(CCCCC(C)=O)c(=O)n2C`, the growth is 103%.

For `N=c1ccn2c(n1)O[C@@H]1[C@@H](O)[C@H](CO)O[C@@H]12`, the growth is 12.3%.

Turning to `CCCCCCCCCCCCCCCCCc1nccn1CCO`, the growth is 24.6%.

In the case of `Nc1ccc(C2=Nc3cccc4cccc(c34)S2)cc1`, the growth is 89.5%.
